Screens as filed in PubChem.
PfG6PD inh: PfG6PD (Plasmodium falciparum) enzyme inhibition; PfGluPho enzyme, NADPH resazurin-diaphorase fluorescence; inhibition, % at 20 µM; 350,000 tested, 0.78% active; AID 504690;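 active means inhibition reaching at least a set limit at 20 µM in the primary screen, cut at about 59% in these data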;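 further: 0% = DMSO wells with substrate and 100% = DMSO wells lacking glucose-6-phosphate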
PfM18AAP inh: blocks P. falciparum M18 aspartyl aminopeptidase; recombinant PfM18AAP, H-Glu-NHMec fluorogenic cleavage; inhibition, % at 7.35 µM; 290,000 tested, 1.2% active; AID 1822;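 active means inhibition above the campaign mean inhibition over all tested compounds plus 3 SD, cut at about 28% in these data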;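 further: 0% = plate median of test compound wells and 100% = 2 mM ZnCl2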
ALR H2O2 inh: human ALR oxidase inhibition via reduced H2O2. purified ALR, DTT oxidation, H2O2 HRP-luminol luminescence. inhibition, % (test concentration not listed). 290,000 tested, 3.8% active. AID 485317;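 active means mean replicate inhibition above about 79%, with every replicate also reaching it, limit read from the data; inconclusive means only one of the two criteria met; inactive means mean below limit and not every replicate reaching it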
Target sequence (P55789 whole entry, looked up): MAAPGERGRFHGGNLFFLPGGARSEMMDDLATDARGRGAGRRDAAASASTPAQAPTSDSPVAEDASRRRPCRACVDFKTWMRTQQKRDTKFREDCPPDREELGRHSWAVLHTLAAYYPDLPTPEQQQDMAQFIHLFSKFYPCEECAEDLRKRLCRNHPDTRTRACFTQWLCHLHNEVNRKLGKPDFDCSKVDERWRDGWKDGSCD
PHOSPHO1 block: inhibitors of human PHOSPHO1 phosphatase | recombinant PHOSPHO1, absorbance phosphatase assay | inhibition, % at 13.3 µM | 290,000 tested, 1.1% active | AID 1565; in the data active means inhibition above about 60%
Target sequence (Q8TCT1 whole entry, looked up): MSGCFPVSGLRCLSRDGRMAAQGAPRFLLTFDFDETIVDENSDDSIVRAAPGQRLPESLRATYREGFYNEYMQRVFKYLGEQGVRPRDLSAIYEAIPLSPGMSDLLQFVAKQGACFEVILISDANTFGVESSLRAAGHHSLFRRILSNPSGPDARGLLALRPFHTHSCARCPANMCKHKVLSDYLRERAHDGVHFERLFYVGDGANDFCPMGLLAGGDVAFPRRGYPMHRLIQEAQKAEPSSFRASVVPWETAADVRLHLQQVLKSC
Cardio protect: protects H9c2 cardiomyocytes from peroxide injury | 360,000 tested, 0.63% active | H2O2 injury protection, ATPLite, 2 h | protection from H2O2 cell death, % at 20 µM;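 active means compounds giving at least 50% protection of heart cells from peroxide-induced death in the single-dose screen, raw or plate-pattern-corrected value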;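 further: 0% = DMSO wells with peroxide and 100% = DMSO wells without peroxide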
Active calls of the source: *. The list is not random: actives were taken first. Their share in the collection is about 5.6%.

What do the screens show for `CCC1CCCCN1CCCNC(=O)C1CCN(c2nnc(-n3cccc3)s2)CC1` (stereo not given)?
PfG6PD inh: -3; PfM18AAP inh: 4; ALR H2O2 inh: -6; PHOSPHO1 block: 41; Cardio protect: -3

Results for COc1ccc(NC(=O)CSc2nnc(C)c3ccccc23)cc1 ?
PfG6PD inh: -23; PfM18AAP inh: 2; ALR H2O2 inh: 99*; PHOSPHO1 block: 29; Cardio protect: 27

Results for Cc1cc(C(=O)OCC(=O)Nc2c(F)cccc2F)c(C)n1-c1ccccc1 ?
PfG6PD inh: 9; PfM18AAP inh: -11; ALR H2O2 inh: -2; PHOSPHO1 block: 64*; Cardio protect: -24

Results for COc1ccc(C(=O)COC(=O)CNC(=O)c2ccccc2)cc1F ?
PfG6PD inh: -2; ALR H2O2 inh: -14; Cardio protect: -1

How did COc1ccccc1N1CCN(C(=O)c2ccc(Br)o2)CC1 do in these assays?
PfG6PD inh: 2; Cardio protect: -5

What do the screens show for `COc1ccc(N2CCN(C(=O)NCc3cccc(OC)c3)CC2)cc1`?
PfG6PD inh: 2; PfM18AAP inh: 2; ALR H2O2 inh: -14; PHOSPHO1 block: 13; Cardio protect: 2

Results for CSc1ncccc1C(=O)NCCc1ccccc1F ?
PfG6PD inh: 1; PfM18AAP inh: -2; ALR H2O2 inh: -3; PHOSPHO1 block: 33; Cardio protect: 0

Results for Cc1cc(C)c(OCCN(C)C)c(Cl)c1 ?
PfG6PD inh: -3; PfM18AAP inh: -1; ALR H2O2 inh: 0; PHOSPHO1 block: -31; Cardio protect: -4

What do the screens show for `Cc1nc2sc3c(c2c(=O)o1)CC(C)(C)OC3`?
PfG6PD inh: 1; PfM18AAP inh: 1; ALR H2O2 inh: 1; PHOSPHO1 block: 7; Cardio protect: 6

What do the screens show for `COc1ccccc1CNC(=O)CCCc1cn(C)c2ccccc12`?
PfG6PD inh: -13; PfM18AAP inh: 4; ALR H2O2 inh: 9; PHOSPHO1 block: 5; Cardio protect: 9

How did Cc1ccc2nc(-c3ccco3)c(Nc3ccccc3)n2c1 do in these assays?
PfG6PD inh: 5; PfM18AAP inh: 3; ALR H2O2 inh: 27; PHOSPHO1 block: -6; Cardio protect: -7

Results for CCCn1c(SCC(=O)NCCCN2CCCC2=O)nc2ccccc2c1=O ?
PfG6PD inh: -3; Cardio protect: 5

What do the screens show for `O=C(Nc1ccc(O)cc1)/C(=C/c1ccco1)NC(=O)c1ccccc1`?
PfG6PD inh: 2; PfM18AAP inh: -1; ALR H2O2 inh: 99*; PHOSPHO1 block: 40; Cardio protect: -1

Results for CCSc1cnn(-c2ccccc2)c(=O)c1Cl ?
PfG6PD inh: 6; ALR H2O2 inh: 7; Cardio protect: 2

How did CCOC(=O)C[n+]1c(C)csc1C do in these assays?
PfG6PD inh: 8; PfM18AAP inh: 30*; ALR H2O2 inh: -19; PHOSPHO1 block: 11; Cardio protect: 3

How did CCc1cc(C(=O)N2CCOCC2)c(NC2=NS(=O)(=O)c3ccccc32)s1 do in these assays?
PfG6PD inh: 9; PfM18AAP inh: 7; ALR H2O2 inh: -1; PHOSPHO1 block: 84*; Cardio protect: -4

How did CN1CCN(C/C(=C2/N=C(c3ccccc3)OC2=O)N(C)C)CC1 do in these assays?
PfG6PD inh: -8; PfM18AAP inh: -3; ALR H2O2 inh: 98*; PHOSPHO1 block: -8; Cardio protect: 4

Results for Cc1ccc(Oc2cc(C)nc(-c3ccccc3O)n2)cc1 ?
PfG6PD inh: -4; PfM18AAP inh: 7; ALR H2O2 inh: 2; PHOSPHO1 block: 6; Cardio protect: -7

How did S=c1[nH]nc(-c2ccc(Br)cc2)n1Cc1ccco1 do in these assays?
PfG6PD inh: 33; PfM18AAP inh: 2; ALR H2O2 inh: 88*; PHOSPHO1 block: 37; Cardio protect: -2

How did Cc1cn(CCC(=O)Nc2ccccc2N2CCOCC2)c2ccccc12 do in these assays?
PfG6PD inh: 2; PfM18AAP inh: -15; ALR H2O2 inh: 3; PHOSPHO1 block: 1; Cardio protect: -1

Results for O=C1COc2ccc(C(=O)CSc3nc4ccccc4c(=O)n3-c3ccc(Cl)c(Cl)c3)cc2N1 ?
PfG6PD inh: -14; PfM18AAP inh: 0; ALR H2O2 inh: 3; PHOSPHO1 block: -5; Cardio protect: 2

What do the screens show for `O=C(c1ccco1)N1CCN(Cc2nc3ccc([N+](=O)[O-])cc3c(=O)n2-c2ccccc2F)CC1`?
PfG6PD inh: 17; PfM18AAP inh: 0; PHOSPHO1 block: 0; Cardio protect: 54*

How did Cc1ccc(Nc2nc(CSc3nnnn3-c3ccccc3)cs2)cc1 do in these assays?
PfG6PD inh: 28; PfM18AAP inh: 4; ALR H2O2 inh: 9; PHOSPHO1 block: -12; Cardio protect: -4

Results for CSc1ccc(CNc2ncc(-c3cccc([N+](=O)[O-])c3)n2C)cc1 ?
PfG6PD inh: -17; PfM18AAP inh: 6; ALR H2O2 inh: 98*; PHOSPHO1 block: 36; Cardio protect: 7

What do the screens show for `CCn1nc(C(=O)NNC(=O)CCOc2cc(C)ccc2C)c2ccccc2c1=O`?
PfG6PD inh: -13; PfM18AAP inh: -2; ALR H2O2 inh: 5; PHOSPHO1 block: 14; Cardio protect: 0

What do the screens show for `O=C(NN=Cc1ccc(O)cc1)c1ccccc1NS(=O)(=O)c1cccs1`?
PfG6PD inh: -8; ALR H2O2 inh: 99*; Cardio protect: 27

What do the screens show for `CC(=O)/C=C/c1ccc2ccccc2n1`?
PfG6PD inh: 3; PfM18AAP inh: -8; ALR H2O2 inh: 98*; PHOSPHO1 block: 25; Cardio protect: -28

How did COc1ccc(C(=O)NNC(=O)C23CC4CC(CC(C4)C2)C3)cc1OC do in these assays?
PfG6PD inh: -1; ALR H2O2 inh: -3; Cardio protect: 14

What do the screens show for `O=C(CNS(=O)(=O)c1ccccc1)NCC(=O)N1CCCCC1`?
PfG6PD inh: 1; PfM18AAP inh: -1; ALR H2O2 inh: -55; Cardio protect: 2

Results for O=C(CNS(=O)(=O)c1ccccc1)N/N=C/c1ccc(O)cc1 ?
PfG6PD inh: 8; PfM18AAP inh: 9; ALR H2O2 inh: 99*; PHOSPHO1 block: -9; Cardio protect: 2

What do the screens show for `Clc1ccc(Nc2ccc(Cl)nn2)cc1`?
PfG6PD inh: 16; PfM18AAP inh: -11; ALR H2O2 inh: -3; PHOSPHO1 block: 12; Cardio protect: 8

Results for O=C(O)/C=C/C(=O)Nc1ccc(Cc2ccc(NC(=O)/C=C/C(=O)O)cc2)cc1 ?
PfG6PD inh: -11; PfM18AAP inh: -2; ALR H2O2 inh: 99*; PHOSPHO1 block: 3; Cardio protect: 6

What do the screens show for `COc1cc(/C=N/NS(=O)(=O)c2ccc(C)c([N+](=O)[O-])c2)ccc1O`?
PfG6PD inh: -7; PfM18AAP inh: 9; ALR H2O2 inh: 99*; PHOSPHO1 block: 13; Cardio protect: 0
